Bioassay records deposited in PubChem by several laboratories.
BoNT F protease: BoNT F light chain protease inhibition. Multiplex microsphere protease cleavage assay, flow cytometry. inhibition, % at 10 µM. hit rate 0.22% among 360,000; in the data active means inhibition above about 35%, passing the limit was not always enough; inconclusive means no clear call, values can overlap the other calls; further: plate controls were buffer without enzyme for full effect and enzyme alone for no effect
Bead autofluor: flagged as autofluorescent in microsphere protease counterscreen; compound autofluorescence counterscreen, microsphere flow cytometry; active compounds read high; fluorescence intensity (no concentration beside the values); hit rate 3.1% among 360,000; in the data active means fluorescence intensity above about 16000; inconclusive means no clear call, values can overlap the other calls
BoNT A protease: inhibitors of Botulinum neurotoxin A light chain protease. hit rate 0.17% among 360,000. multiplex microsphere protease substrate cleavage, flow cytometry. AID 588499. inhibition, % at 10 µM; further: plate controls were buffer without enzyme for full effect and enzyme alone for no effect
MazF activator: increases E. coli MazEF RNase cleavage of RNA | activation, % at 20 µM | FAM/BHQ RNA-DNA oligo cleavage fluorescence, 5 h | P0AE70 | hit rate 0.32% among 350,000; in the data active means activation above about 50%
VHR inh abs: inhibitors of human VHR1 phosphatase (DUSP3); recombinant VHR phosphatase, pNPP absorbance; inhibition, % at 13.3 µM; hit rate 0.52% among 290,000; AID 1654; in the data active means inhibition above about 50%
Anthrax LF inh2: anthrax lethal factor protease inhibition; AID 588501; hit rate 0.12% among 360,000; multiplex microsphere protease cleavage assay, LF; inhibition, % at 10 µM; P15917; further: plate controls were buffer without enzyme for full effect and enzyme alone for no effect
Target sequence (P15917 whole entry, looked up): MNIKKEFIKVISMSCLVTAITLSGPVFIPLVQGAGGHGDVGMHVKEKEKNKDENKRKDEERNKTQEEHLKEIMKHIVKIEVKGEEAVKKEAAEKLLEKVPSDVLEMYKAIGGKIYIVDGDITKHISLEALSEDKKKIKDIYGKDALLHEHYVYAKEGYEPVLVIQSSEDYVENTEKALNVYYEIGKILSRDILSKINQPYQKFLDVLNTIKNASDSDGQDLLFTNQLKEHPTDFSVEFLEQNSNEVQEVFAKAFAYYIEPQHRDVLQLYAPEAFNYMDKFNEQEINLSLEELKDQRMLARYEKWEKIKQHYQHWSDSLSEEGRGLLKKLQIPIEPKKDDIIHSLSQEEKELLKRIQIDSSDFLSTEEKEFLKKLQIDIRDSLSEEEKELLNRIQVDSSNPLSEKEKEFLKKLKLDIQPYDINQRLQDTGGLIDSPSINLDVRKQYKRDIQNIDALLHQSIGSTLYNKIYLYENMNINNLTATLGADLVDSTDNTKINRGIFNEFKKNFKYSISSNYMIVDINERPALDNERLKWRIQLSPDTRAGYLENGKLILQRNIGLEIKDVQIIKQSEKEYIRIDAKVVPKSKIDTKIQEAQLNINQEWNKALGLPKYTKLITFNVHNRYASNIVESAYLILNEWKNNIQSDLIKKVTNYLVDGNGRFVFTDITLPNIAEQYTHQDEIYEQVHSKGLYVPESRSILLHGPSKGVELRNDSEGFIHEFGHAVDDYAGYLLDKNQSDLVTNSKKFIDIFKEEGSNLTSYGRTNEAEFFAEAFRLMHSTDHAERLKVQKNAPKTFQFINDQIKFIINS
The depositor's hits bear a star; ? = inconclusive; / = no result given. A selection: hits, their analogues and other compounds. The true share with any hit is near 4.1%. Unless noted, no stated cut-off is given here; in the data, active means inhibition above about 30%; inconclusive means no clear call, values can overlap the other calls; inactive means below that.

SMILES	BoNT F protease	Bead autofluor	BoNT A protease	MazF activator	VHR inh abs	Anthrax LF inh2
CC1(C)CC(NC(=O)C23CCC(C)(C(=O)C2)C3(C)C)CC(C)(C)N1 (stereo not drawn)	4	21112*	4	0	12	2
CCOC(=O)C1C(c2ccccc2)C(C(=O)OCC)C1c1ccccc1 (stereo not drawn)	-7	9355	0	2	22	1
CNc1ncnc2sc(-c3ccccc3)cc12	-5	5100	0	4	52*	0
CNC(=O)c1ccc(-c2cc(C(F)(F)F)nn2C)s1	-2	3515	4	-3	-11	?
O=C(NNC(=O)C1CCCO1)c1ccc(F)cc1 (stereo not drawn)	-22	2531	-2	-4	2	-1
CCOC(=O)CNC(=O)c1cc(-c2ccccn2)nc2c(C)c(Cl)ccc12	-2	3956	1	-9	53*	2
CCc1nc2ccc(C(=O)NCCc3ccccn3)cn2c1N(CC)CCOC	2	2688	0	/	/	-13
COc1cccc(-c2oc3c(c2C(=O)OCCN2CCCCC2)C(O)CCC3)c1 (stereo not drawn)	5	4894	0	/	/	0
Cc1cccc(C(=O)O/N=C(\N)c2ccc(Br)cc2)c1	-4	3527	0	0	17	7
CSc1nc(NCCN(C)C)c2sc3nc(-c4ccco4)c4c(c3c2n1)CCC4	-6	4150	6	-6	/	-2
CN(C)CCNC(=O)c1cc2cc(Br)ccc2oc1=O	-13	10526	-1	-1	-8	0
O=C(Cn1c(C(F)(F)F)nc2ccccc21)OCC(=O)c1c[nH]c2ccccc12	-9	4605	57*	4	-9	20
CC1(C)C(C(=O)N2CCN(C(=O)c3ccccc3)CC2)C1(C)C	-22	3492	1	4	58*	-4
N=c1c2c(-c3ccccc3)c(-c3ccccc3)n(Cc3ccco3)c2ncn1Cc1ccccc1	8	4453	0	10	12	5
CCn1c(SCC(=O)NCc2ccccc2)nc2nc3c(cc2c1=O)CCCC3	-5	4468	-1	5	53*	-5
COc1ccc(OCc2cccc(C(=O)O)c2)cc1	10	?	-1	3	13	10
Cc1nnc(NC(=O)CCN2C(=O)C3CC=CCC3C2=O)s1 (stereo not drawn)	-12	3900	-1	13	/	-6
Cc1ccc(NC(=O)CSc2nnc(-c3cnccn3)n2-c2ccccc2)cc1	-6	16733*	?	3	24	1
CCc1cccc(C)c1NC(=S)NCc1ccc2c(c1)cc(C)n2C	-141	1803	57*	8	-15	-101
CCC(C)[C@H](NC(=O)NC1CC1)C(=O)O (stereo partly drawn)	0	23360*	?	3	-2	-2
Cc1sc2nc(CN(Cc3ccccc3)C(=O)NC3CCCCC3)[nH]c(=O)c2c1C	38*	4141	4	-9	/	5
COc1c2c(cc3oc(CO[C@@H]4O[C@H](CO)[C@@H](O)[C@H](O)[C@H]4O)cc(=O)c13)O[C@H](C(C)(C)O)C2	4	2847	1	11	/	5
O=C(c1cccc(F)c1)N1CCN(c2cc(N3CCCCC3)c(F)cc2[N+](=O)[O-])CC1	1	20200*	3	2	-4	1
CCOC(CNC(=O)c1ccc2c(c1)nc(C)n2-c1cccc(F)c1)OCC	-4	23358*	-1	-2	26	-4
Cc1ccccc1Cc1c(C)nc2c(C(=O)NCc3ccc4c(c3)OCO4)cnn2c1C	-2	16548*	-1	-23	-8	-4
SMILES	BoNT F protease	Bead autofluor	BoNT A protease	MazF activator	VHR inh abs	Anthrax LF inh2
CC(C)OC(=O)c1c2c(n3ccccc13)C(=O)c1ccccc1C2=O	23	5595	79*	175*	5	38*
O=C(O)c1cccc(CSc2nnc(-c3ccco3)o2)c1	-3	5168	0	-10	28	-2
CCN(CC)CCCNC(=O)c1ccc(OCC(=O)Nc2ccccc2C(F)(F)F)c(OC)c1	0	2326	1	5	10	2
COc1ccccc1NC(=O)c1nnn(CC(=O)Nc2cccc(SC)c2)c1N	-3	22055*	1	-14	-9	0
O=C(Nc1c(-c2ccccc2)nc2ccccn12)c1cccc(F)c1	36*	3930	-1	2	24	-16
COc1ccc(S(N)(=O)=O)cc1C(=O)NNC(=O)c1cccc(S(=O)(=O)N2CCOCC2)c1	0	6016	-3	0	/	-1
O=C(Nc1ccc(F)c(Cl)c1)Nc1nnc([C@@H]2O[C@H](CO)[C@@H](O)[C@H]2O)s1	4	3805	0	/	/	-2
